A selection: hits, their analogues and other compounds. The true share with any hit is near 2.3%.
ADAM17 inh – inhibits human ADAM17. hit rate 0.83% among 370,000. inhibition, % at 6.95 µM. recombinant ADAM17, EDANS/DABCYL FRET peptide cleavage. AID 720648. P78536;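 active means inhibition above the mean of compounds lying between control limits plus 3 SD, set per campaign, cut at about 8.5% in these data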
proKLK7 act – proKLK7 (human) activation, primary screen; purified proKLK7, EDANS-DABCYL substrate fluorescence; 100% is mature enzyme control, 0% vehicle; activation, % at 7 µM; hit rate 0.9% among 370,000; AID 652039;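 active means activation above the mean of all tested compounds plus 3 SD, computed per campaign excluding outliers beyond control limits, cut at about 13% in these data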
Target sequence (P49862 whole entry, looked up): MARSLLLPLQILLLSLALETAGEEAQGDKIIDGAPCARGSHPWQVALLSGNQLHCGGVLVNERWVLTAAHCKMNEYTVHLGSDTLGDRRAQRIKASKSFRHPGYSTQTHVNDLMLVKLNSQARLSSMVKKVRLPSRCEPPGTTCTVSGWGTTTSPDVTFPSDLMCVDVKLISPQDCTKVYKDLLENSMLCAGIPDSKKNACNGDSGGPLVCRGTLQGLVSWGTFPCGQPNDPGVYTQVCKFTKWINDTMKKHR
ADAM10 inh – inhibits human ADAM10; O14672; recombinant ADAM10, EDANS/DABCYL FRET peptide cleavage, 3 h; inhibition, % at 7 µM; hit rate 0.62% among 370,000; AID 720582;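 active means inhibition above a per-campaign cutoff equal to the mean of compounds falling between control-based bounds plus 3 SD, cut at about 20% in these data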
V-ATPase pH – alters yeast V-ATPase proton transport | hit rate 0.37% among 350,000 | response, % at 10 µM | S. cerevisiae, pHLuorin cytosolic pH fluorescence; in the data active means response mostly above about 7.3%, no sharp cut-off; inactive means mostly below about 5.4%; further: actives read high
ADAM10 ctr – ADAM10 inhibition, counter-screen for ADAM17 exosite hits; inhibition, % at 6.95 µM; AID 743256; recombinant ADAM10, EDANS/DABCYL FRET peptide cleavage, 3 h; hit rate 47% among 2,900; shares compounds with ADAM17 inh;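 active means mean inhibition over the triplicate runs exceeds the activity threshold set in the earlier primary screen, cut at about 20% in these data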
ADAM17 confirm – confirmation of inhibitors of human ADAM17 | shares compounds with ADAM17 inh | recombinant ADAM17, EDANS/DABCYL QFRET peptide cleavage | inhibition, % at 6.95 µM | hit rate 65% among 2,900;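 active means mean inhibition across replicates above the hit cutoff set in the primary screen, cut at about 8.5% in these data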
A number is an active result; n = inactive; x = not tested or not shown; ! = a repeat was not active.

SMILES	ADAM17 inh	proKLK7 act	ADAM10 inh	V-ATPase pH	ADAM10 ctr	ADAM17 confirm
COc1ccccc1N=C1SCC(=O)N1Cc1ccco1	8.9	n	n	n	n	n
Cc1ccccc1C(=O)c1c[nH]c(C(=O)NCC2CCCO2)c1 (stereo not given)	9.2	n	n	n	n	n
Cc1ccc(S(=O)(=O)Oc2ccc(C3C4=C(CCCC4=O)N(CCC(=O)O)C4=C3C(=O)CCC4)cc2Cl)cc1	n	n	n	n	x	x
CNc1cccc(-c2ccc(C(=O)N3CCOCC3)cc2)n1	n	n	n	x	x	x
CN(C)/C=N/c1nc2nccc(-c3ccc(F)cc3)n2n1	n	n	n	n	x	x
COc1ccc(OC)c(NC(=O)CCC(=O)Nc2nnc(C(C)C)s2)c1	11.8	n	n	n	n	n
C=CCN1C[C@H](COC(=O)c2cccc(C)c2)Oc2cccc(F)c2S1(=O)=O	n	n	n	x	x	x
CC1Sc2ccc(S(=O)(=O)N3CCC(C(=O)NCC(C)c4ccccc4)CC3)cc2NC1=O (stereo not given)	16	n	n	n	n	n
CN(C(=O)c1ccc(NC(=O)Cc2cccc(NC(=O)C3CCCN(C(=O)C4CCCC4)C3)c2)cc1)C1CCCC1 (stereo not given)	9.4	n	n	n	n	n
CS(=O)(=O)N1CCN(c2ccc(NC(=O)C(c3ccccc3)c3ccccc3)cc2)CC1	13.4	n	n	n	n	n
Cc1oc2c(c(C)cc3oc(=O)c(CC(=O)NCC(=O)NCC(=O)O)c(C)c32)c1C	n	n	n	n	x	x
CC(C)(C)OC(=O)N1CCCC(C(=O)Nc2cccc(C(=O)NCCCc3ccccc3)c2)C1 (stereo not given)	12.0	n	n	n	n	10.4
O=S1(=O)CC2c3ccccc3CCN2CN1CCc1ccccc1 (stereo not given)	n	n	n	x	x	x
CN1C(=O)C[C@@](C#N)(C(=O)NCCc2ccccc2)[C@H]1c1ccccc1	n	n	n	x	x	x
CC(=O)OC1[C@H](Oc2c(O)c(C)c3c4c2[C@@H](C)CC[C@@H]4[C@@H](C)C[C@@H]3C=C(C)C)OC[C@@H](O)[C@@H]1O (stereo not given in full)	n	n	n	n	x	x
O=C(O)c1cc([N+](=O)[O-])ccc1-c1ccc([N+](=O)[O-])cc1C(=O)O	9.4	n	n	n	n	n
O=C(Nc1cccc(F)c1)Nc1ccc2c(c1)OCO2	10.1	n	n	n	n	n
COc1ccc(C(=O)COC(=O)C(CCCCN2C(=O)C3C4C=CC(C4)C3C2=O)N2C(=O)C3C4C=CC(C4)C3C2=O)cc1 (stereo not given)	9.3	n	n	x	n	n
COc1ccc2c(CC(=O)N[C@@H](Cc3ccccc3)C(=O)O)cc(=O)oc2c1	n	n	n	n	x	x
CCOC(=O)N1CCC(NC(=O)CS(=O)(=O)Cc2nc(-c3cccc(Cl)c3)oc2C)CC1	9.6	n	n	n	n	n
CC(=O)O[C@@H](Cc1ccc(O)cc1)C(=O)CC(C)C	9.2	n	n	x	n	n
Cc1nn(-c2ccccc2)c2sc(C(=O)NCCc3ccc(Cl)cc3)cc12	n	n	n	x	x	x
CC(=O)OCCn1c(C)[n+](CCOC(C)=O)c2cc(Cl)c(Cl)cc21	n	n	n	n	x	x
Cc1ccc(NC2=C(Cl)C(=O)OC2OC(=O)c2ccc(C)cc2)cc1 (stereo not given)	9.0	n	n	n	n	12
COc1c([N+](=O)[O-])c(=O)oc2ccccc12	n	n	n	n	x	x
SMILES	ADAM17 inh	proKLK7 act	ADAM10 inh	V-ATPase pH	ADAM10 ctr	ADAM17 confirm
C[C@@H](NC(=O)c1nc[nH]c1C(=O)N1CCc2ccccc2C1)c1ccccc1	9.0	n	n	n	n	n
CS(=O)(=O)/C(C#N)=C/c1cccn1S(=O)(=O)c1ccccc1	n	n	n	n	x	x
O=C(Nc1ccc(Cl)c(Cl)c1)C1CCCN(c2nnc(-n3cccc3)s2)C1 (stereo not given)	10.7	n	n	x	30.4	14.6
COc1ccc(-n2c(SCC(=O)NC3CCCCCC3)nnc2-c2ccncc2)cc1	n	n	n	x	x	x
CCOC(=O)C1CSCCS(=O)(=O)N1Cc1ccc(F)cc1 (stereo not given)	n	n	n	x	x	x
CCOC(=O)[C@]12CCCCC/C=C\1N(Cc1ccc(OC)cc1)C(=O)[C@H]2CC(=O)NCC1CCCCC1	13	n	n	x	n	n
Cc1ccccc1CN1CCCCC(NC(=O)C(C)(C)C)C1=O (stereo not given)	n	n	n	x	x	x
CCOc1ccc(C=Nn2c(-c3cccc(OC(C)C)c3)n[nH]c2=S)cc1	n	n	n	x	x	x
NS(=O)(=O)c1ccc(NC(=O)/C=C/c2cccs2)cc1	10.4	n	n	n	n	n
CC(=O)Nc1sc2c(c1-c1nc3ccccc3s1)CCN(C(C)C)CC2	n	x	n	x	x	x
O=C(CSc1nc2ccccc2o1)NN=C/C=C/c1ccccc1	9.5	n	n	x	n	15.9
CCCc1cc(-c2[nH]ncc2-c2ccc3c(c2)OCCCO3)c(O)cc1O	10.6	n	n	n	27.2	14.2
C[C@@H]1OC(C2CCCCC2)N(C)[C@H]2C[C@H]3c4cc(-c5ccc6c(c5)OCO6)ccc4CCN3C[C@@H]12 (stereo not given in full)	n	n	n	x	x	x
CC(C)[C@H](NC(=O)c1ccc(Cl)c(Cl)c1)C(=O)N1CCC[C@H]1C(=O)NCCc1ccccc1Cl	n	n	n	x	x	x
Cc1ccc(OCC(=O)NC2=NCCS2)cc1	n	n	n	n	x	x
C[C@@H]1CCCN1c1cccc2c1S(=O)(=O)N1CC[C@@H](C1)O2	n	n	n	x	x	x
CCOC(=O)CC[C@@H]1CC[C@]2(CCCN(Cc3nccs3)C2)O1	n	n	n	x	x	x
COc1ccc(-c2csc(NC(=O)CS(=O)(=O)c3ccccc3)n2)cc1	n	n	n	n	x	x
CC(=O)Oc1ccc([N+](=O)[O-])cc1N1C(=O)c2ccccc2C1=O	9.8	n	n	n	22.9	13.5
COC(=O)c1cc2c(c3c4ccccc4n(S(=O)(=O)c4ccc(OC)cc4)c13)C(=O)N(Cc1ccc(N(C)C)cc1)C2	n	n	n	x	x	x
O=C(COC(=O)c1cccc(NS(=O)(=O)/C=C/c2ccccc2)c1)Nc1ccccc1OC(F)F	9.9	n	n	n	n	15
C=CCN1C(=O)[C@@H](CC(=O)NCc2cccc3ccccc23)[C@]2(C(=O)OCC)CCCCC/C=C/12	11	n	n	x	n	n
COC(=O)c1cccc(Cn2ccc3ccc(-c4ccc5ccn(C(=O)c6ccc(C)cc6)c5c4)cc32)c1	n	n	n	x	x	x
CCOC(=O)C1=C(C)NC(C)=C(C(=O)OCC)C1c1ccc([N+](=O)[O-])s1	9.2!	n	n	n	23.7	12.2
O=C(Cc1ccc(S(=O)(=O)N2CCCCC2)s1)Nc1ccc(F)c(F)c1	10.0	n	n	n	35.7	12.6
C/C(=N\NC(=O)c1c(Br)c(C)nn1C)c1ccc(NC(=O)C(C)Oc2ccc(Cl)cc2C)cc1 (stereo not given)	9.1	n	n	n	n	n
O=C1OC(Cc2ccccc2)(c2ccccc2)c2ccccc21 (stereo not given)	11.5	n	n	n	n	n
CN(C)/C=N/c1ncnc2c1cnn2-c1ccc(C(F)(F)F)cn1	9.2	n	n	n	n	n

Compound activity: PubChem, several laboratories
